# Where a name gives a salt, the structure may show the parent alone. ± gives the standard deviation.
# System: Jurkat
# Assay: mean cell size (FSC-A) relative to DMSO control (fraction of control); higher = larger cells
# Details: 48 h
# How it was run: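 Jurkat cells at 600 cells/µl were incubated for 1 h and then treated for 48h with the Enzo Screen-Well FDA Approved Drug Library v2.0 at 25µM, with DMSO at 0.9% (v/v) final. Compounds that reduced counts below 20% of controls were retested in 10-fold dilutions down to 25nM. Cell count and mean cell size, taken as forward scatter area, were measured by flow cytometry relative to solvent-only controls. Each plate carried 6-12 controls, and values are means of 3 biological replicates.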
row,SMILES,mean cell size
1,CN1CCC[C@H]1c1cccnc1 [Nicotine] (concentration: 25 µM),0.936 ± 0.045
2,CCCN1CCCC[C@H]1C(=O)Nc1c(C)cccc1C [Ropivacaine·HCl Monohydrate] (concentration: 25 µM),0.978 ± 0.014
3,CCCCC(C)(O)C/C=C/[C@H]1[C@H](O)CC(=O)[C@@H]1CCCCCCC(=O)OC (mixture of isomers) [Misoprostol] (concentration: 25 µM),0.939 ± 0.037
4,CS(=O)(=O)CCNCc1ccc(-c2ccc3ncnc(Nc4ccc(OCc5cccc(F)c5)c(Cl)c4)c3c2)o1 [Lapatinib Ditosylate] (concentration: 25 µM),0.924 ± 0.072
5,CC1(C)S[C@@H]2[C@H](NC(=O)COc3ccccc3)C(=O)N2[C@H]1C(=O)O [Penicillin V Potassium] (concentration: 25 µM),0.994 ± 0.015
6,Fc1ccc([C@@H]2CCNC[C@H]2COc2ccc3c(c2)OCO3)cc1 [Paroxetine·HCl] (concentration: 2.5 µM),1.01 ± 0.059
7,CN1CC(=O)N2[C@H](c3ccc4c(c3)OCO4)c3[nH]c4ccccc4c3C[C@@H]2C1=O [Tadalafil] (concentration: 25 µM),0.922 ± 0.05
8,C=CC1=C(C(=O)O)N2C(=O)[C@@H](NC(=O)/C(=N\OCC(=O)O)c3csc(N)n3)[C@H]2SC1 [Cefixime] (concentration: 25 µM),0.977 ± 0.018
9,CNC(=O)c1cnn(-c2nc(N)c3ncn([C@@H]4O[C@H](CO)[C@@H](O)[C@H]4O)c3n2)c1 [Regadenoson] (concentration: 25 µM),0.991 ± 0.035
10,CN1C(=O)CC(C)(c2ccccc2)C1=O (centres undefined) [Methsuximide] (concentration: 25 µM),1.03 ± 0.03
11,C=CC1=C(C(=O)O)N2C(=O)[C@@H](NC(=O)/C(=N\O)c3csc(N)n3)[C@H]2SC1 [Cefdinir] (concentration: 25 µM),0.976 ± 0.059
12,CC(C)(C#N)c1cc(Cn2cncn2)cc(C(C)(C)C#N)c1 [Anastrozole] (concentration: 25 µM),0.98 ± 0.021
13,COCC1=C(C(=O)OC(C)OC(=O)OC(C)C)N2C(=O)[C@@H](NC(=O)/C(=N\OC)c3csc(N)n3)[C@H]2SC1 (some centres undefined) [Cefpodoxime Proxetil] (concentration: 25 µM),0.94 ± 0.021
14,COC(=O)C1=C(C)NC(C)=C(C(=O)OC(C)C)C1c1cccc2nonc12 (centres undefined) [Isradipine] (concentration: 25 µM),0.924 ± 0.03
15,O=C(O)COCCN1CCN([C@H](c2ccccc2)c2ccc(Cl)cc2)CC1 [Levocetirizine Dihydrochloride] (concentration: 25 µM),0.961 ± 0.039
16,CN[C@@H]1[C@H](O[C@H]2[C@H](O[C@H]3[C@H](O)[C@@H](O)[C@H](N=C(N)N)[C@@H](O)[C@@H]3N=C(N)N)O[C@@H](C)[C@]2(O)C=O)O[C@@H](CO)[C@H](O)[C@H]1O [Streptomycin Sulfate] (concentration: 25 µM),0.996 ± 0.028
17,CCOc1ccccc1OCCN[C@H](C)Cc1ccc(OC)c(S(N)(=O)=O)c1 [Tamsulosin·HCl] (concentration: 25 µM),0.988 ± 0.037
18,CN1CCCC(n2nc(Cc3ccc(Cl)cc3)c3ccccc3c2=O)CC1 (centres undefined) [Azelastine·HCl] (concentration: 25 µM),0.923 ± 0.037
19,CC[C@]1(O)C[C@H]2CN(CCc3c([nH]c4ccccc34)[C@@](C(=O)OC)(c3cc4c(cc3OC)N(C=O)[C@H]3[C@@](O)(C(=O)OC)[C@H](OC(C)=O)[C@]5(CC)C=CCN6CC[C@]43[C@@H]65)C2)C1 [Vincristine Sulfate] (concentration: 25 nM),0.985 ± 0.011
20,NS(=O)(=O)Cc1noc2ccccc12 [Zonisamide] (concentration: 25 µM),1 ± 0.05
21,COc1ccc2[nH]c([S+]([O-])Cc3ncc(C)c(OC)c3C)nc2c1 (centres undefined) [Omeprazole] (concentration: 25 µM),0.946 ± 0.035
22,CS(=O)(=O)OCCCCOS(C)(=O)=O [Busulfan] (concentration: 25 µM),1.03 ± 0.016
23,CCCc1nc(C)c2c(=O)nc(-c3cc(S(=O)(=O)N4CCN(CC)CC4)ccc3OCC)[nH]n12 [Vardenafil] (concentration: 25 µM),0.966 ± 0.021
24,COc1ccc2[nH]c([S@@+]([O-])Cc3ncc(C)c(OC)c3C)nc2c1 [Esomeprazole Potassium] (concentration: 25 µM),0.98 ± 0.027
